Sampled rows, rich in hits. Any-hit rate of the full collection: about 19%.
DT40 TDP1 no CPT: qHTS for Inhibitors of human tyrosyl-DNA phosphodiesterase 1 (TDP1): qHTS in cells in absence of CPT; 15% of 420,000 active; Potency, µM (series often up to 46.2 µM), without a hit: top-dose activity change, negative = growth inhibition, actives largely listed as inhibitors; DT40 Tdp1-/- hTDP1 cells, no CPT, ATP luminescence, 48 h; also: potency is read from the fitted curve at half-maximal effect; nearly all actives have a fitted effect of over 55% in size
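Luminescent ATP content (CellTiter-Glo) served as the growth readout. Knockout chicken DT40 cells expressing human TDP1 were exposed to compounds without camptothecin for a minimum 48 hr at 37 °C.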
IL1B secr inh: qHTS for Inhibitors of Inflammasome Signaling: IL-1-beta AlphaLISA Primary Screen; THP-1 LPS/ATP IL-1B secretion, AlphaLISA, 16 h; stronger effect = lower value; activity change, % at 57.5 µM; 4.7% of 360,000 active; AID 743279, 2014; in the data active = activity change below about -50%; inconclusive = mostly about -30% to -49%
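THP-1 cells pretreated 1 hr with compounds (up to 57.5 uM final), then stimulated with LPS (250 ng/mL final) plus ATP (1.25 mM final); secreted IL-1B measured by AlphaLISA after 16 hr, decreased signal indicating inhibition.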
Giardia killer: Small Molecules that selectively kill Giardia lamblia: qHTS. 0.15% of 340,000 active. Giardia lamblia trophozoite viability. activity change, % at 7.66 µM, hits read low. AID 540267, 2011; in the data active = activity change below about -80%; inconclusive = between about -30% and that limit;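 also: parasites exposed to compound for two days anaerobically before the ATP read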
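Giardia trophozoites, 100 cells per well, were exposed to compounds for 48 hrs at 37 deg C under anaerobic conditions; viability was then read as ATP content by bioluminescence after 15-30 min at room temperature.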
ELG1 DNA repair: qHTS screen for small molecules that inhibit ELG1-dependent DNA repair in human embryonic kidney (HEK293T) cells expressing luciferase-tagged ELG1. HEK293T ELG1-luciferase reporter, luminescence, 16 h; DNA damage induced by 5-fluorouridine. Potency, µM (series often up to 46.1 µM), inactives show at the top dose activity change, negative = inhibition, most hits filed as inhibitors. 2.3% of 330,000 active. AID 504467, 2011; also: potency is read from the fitted curve at half-maximal effect; nearly all actives have a fitted effect of over 55% in size
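Cells (2,000 per well) received 5-fluorouridine plus test compound or DMSO and were incubated 16 hr at 37 °C, 5% CO2. Luciferase activity was read by luminescence 30 min after ONE-Glo addition; signal suppression marked inhibition of damage-induced ELG1 function.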
TDP1 cell CPT: qHTS for Inhibitors of human tyrosyl-DNA phosphodiesterase 1 (TDP1): qHTS in cells in presence of CPT | AID 686979, 2013 | 12% of 420,000 active | chicken DT40 Tdp1-/-;hTDP1 cells + 20 nM CPT, ATP luminescence, 48 h | Potency, µM (top dose mostly 46.2 µM), for inactives: top-dose activity change, negative = growth inhibition, most hits filed as inhibitors; also: potency is read from the fitted curve at half-maximal effect; nearly all actives have a fitted effect of over 55% in size
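Cell growth measured by CellTiter-Glo luminescence after a minimum 48 h, 37 C compound exposure with 20 nM CPT in Tdp1-knockout DT40 cells stably expressing hTDP1, seeded 400/well; qHTS titration format.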
TDP1 block: qHTS Assay for Inhibitors of Tyrosyl-DNA Phosphodiesterase (TDP1). AID 485290, 2010. recombinant TDP1, AlphaScreen DNA substrate cleavage. Potency, µM (doses to about 130 µM), for the others: top-dose activity change, negative = inhibition, usual class: inhibitors. 0.28% of 350,000 active. Tyrosyl-DNA phosphodiesterase 1 (Homo sapiens), Q9NUW8; also: potency is read from the fitted curve at half-maximal effect; nearly all actives have a fitted effect of over 40% in size
Target sequence (Q9NUW8 whole entry, looked up): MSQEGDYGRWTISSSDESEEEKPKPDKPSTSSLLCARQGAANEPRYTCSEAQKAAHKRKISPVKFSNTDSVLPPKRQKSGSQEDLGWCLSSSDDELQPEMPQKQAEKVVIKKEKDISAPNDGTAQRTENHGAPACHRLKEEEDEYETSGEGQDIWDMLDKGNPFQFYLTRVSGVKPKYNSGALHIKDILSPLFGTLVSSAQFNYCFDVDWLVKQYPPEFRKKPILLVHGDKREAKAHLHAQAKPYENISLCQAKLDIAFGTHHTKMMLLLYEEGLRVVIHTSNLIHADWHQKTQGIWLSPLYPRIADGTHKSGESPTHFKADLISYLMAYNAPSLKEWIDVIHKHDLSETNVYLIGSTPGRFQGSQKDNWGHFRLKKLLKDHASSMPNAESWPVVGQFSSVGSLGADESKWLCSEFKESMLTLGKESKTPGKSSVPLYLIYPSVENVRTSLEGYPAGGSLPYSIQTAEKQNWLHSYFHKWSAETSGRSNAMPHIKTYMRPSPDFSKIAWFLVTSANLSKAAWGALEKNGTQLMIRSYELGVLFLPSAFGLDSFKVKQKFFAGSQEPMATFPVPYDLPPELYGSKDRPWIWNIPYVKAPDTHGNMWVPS
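AlphaScreen read-out: signal falls as enzyme removes the 3' tyrosine-FITC from a 5'-biotinylated DNA oligo (15 nM, 5 min, RT). Enzyme was E. coli-made recombinant Tdp1 at 1 nM, exposed to compound for 15 min beforehand; beads 10 ug/ml, 10 min.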
* = called active by the depositor; ? = inconclusive; / = no result given; ! = a repeat was not active; [ ] = remark or other dose. Unless noted, calls follow the shape of the dose curve; as a rule, active = well fitted curve in the direction sought with a large enough effect; inconclusive = small, poorly fitted or top-dose-only effect, or another doubt; inactive = no such curve, though single readings can be large; an effect the other way counts as inactive or inconclusive. % is scaled to controls: 0 for no effect and ±100 for the full control effect.

SMILES	DT40 TDP1 no CPT	IL1B secr inh	Giardia killer	ELG1 DNA repair	TDP1 cell CPT	TDP1 block
Cc1cc(C)c(S(=O)(=O)N2CCN(C(=O)c3cc(=O)[nH]c4ccccc34)CC2)c(C)c1	16µM*	-13	35	?	15µM*	2%
CC(C)c1ccc(NS(=O)(=O)c2ccc3c(c2)NC(=O)CO3)cc1	?	25	-9	6%	?	0%
CCOc1cc2c3c(c1)C(C)=CC(C)(C)N3C(=O)C2=O	2.6µM*	67	7	-1%	3.3µM*	7%
COc1ccc2cc(C(=O)C3CCCN(Cc4cnc(N5CCOCC5)s4)C3)ccc2c1 (centres undefined)	18µM*	?	-15	?	?	2%
CCNC(=O)c1ccccc1SCC(=O)Nc1ccc(F)cc1	?	-8	-8	?	16µM*	9%
Cc1cc(NCc2ccco2)nc2cc(O)ccc12	?	1	14	8%	?	0%
CCN1C/C(=C/c2ccc(N3CCOCC3)cc2)C(=O)/C(=C/c2ccc(N3CCOCC3)cc2)C1	?	-103*	-8	?	?	5%
O=C(C1CCC(Cn2c(=S)[nH]c3ccccc3c2=O)CC1)N1CCN(c2ccccc2)CC1 (centres undefined)	?	9	9	/	?	/
CCN(CC)S(=O)(=O)c1ccc(C(=O)NC2CC(=O)N(c3ccc(OC)c(OC)c3)C2)cc1 (centres undefined)	-24%	/	/	/	1%	8%
Cc1ccc(-c2ccc(=O)n(CC(=O)N3CCN(c4cccc(C)c4)C(C)C3)n2)cc1 (centres undefined)	-22%	-61*	11	-23%	?	8%
Cc1cc(O)c2c(C)c(CC(=O)N3CCCCC3)c(=O)oc2c1	?	/	/	/	4%	5%
COc1ccccc1N1CCN(C(=O)C2CCC(Cn3c(=S)[nH]c4ccccc4c3=O)CC2)CC1 (centres undefined)	?	30	-3	?	23µM*	7%
COc1ccc(OCC(O)CN2CCN(c3ccccc3)CC2)cc1 (centres undefined)	-1%	19	12	5%	-17%	4%
Cc1cccc(C(=O)Nc2ccc(C(=O)N3CCCCC3C)cc2)c1 (centres undefined)	-29%	11	-9	?	-17%	4%
CCCCCCCCSC1=CC(=O)C(OC)=C(OC)C1=O	1µM*	0	/	/	1.2µM*	/
Cc1ccc(OCC(=O)N2CCc3ccccc3C2)c([N+](=O)[O-])n1	14%	-17	-25	-1%	3%	0%
Nn1c(SCC(=O)Nc2ccccc2C(F)(F)F)nncc1=O	19%	4	0	9%	-12%	0%
Cc1c(Nc2ncccc2C(=O)O)cccc1C(F)(F)F	4µM*!	22	2	17%	?	-6%[56.1 µM]
CC(=O)NC(=S)NNC(=O)CCc1ccccc1	?	-7	0	-17%	?	-4%
COC(=O)C1(C(=O)OC)C[C@H](c2cccs2)N(Cc2ccccc2OC)[C@@H]1c1ccc(F)cc1	15µM*	-6	/	/	15µM*	/
CC(C)(C)c1ccc(SC2=C[C@@]3(O)CC[C@@H](O)[C@@](Sc4ccc(C(C)(C)C)cc4)(C2=O)[C@H]3O)cc1	3.3µM*	-90*	/	/	4.6µM*	/
CCCCCOC(=O)c1[nH]c2c(c1C)C(=O)CC(c1ccco1)C2 (centres undefined)	0.16µM*	79	-19	-1%	0.18µM*	-1%
O=C(N/N=C\c1ccc[nH]1)C1COc2ccccc2O1 (centres undefined)	0%	-18	25	6%	6%	/
CC(=O)NC1(C(F)(F)F)NC(=O)N(c2ccc(F)cc2)C1=O (centres undefined)	16%	6	15	0%	1%	-2%
Cc1cc(=O)[nH]c2ccc(O)cc12	-1%	/	/	/	0.35µM*	/
SMILES	DT40 TDP1 no CPT	IL1B secr inh	Giardia killer	ELG1 DNA repair	TDP1 cell CPT	TDP1 block
CCc1ccc(NC(=O)CSc2ccc3nnc(CCNS(=O)(=O)c4ccc(OC)cc4)n3n2)cc1	?	/	/	/	-19%	5%
CC(=O)Nc1ccc(Nc2nnc(-c3ccc(C)c(S(=O)(=O)NCC4CCCO4)c3)c3ccccc23)cc1 (centres undefined)	3%	-10	20	21µM*	-3%	4%
C=CC(=O)CC	/	/	/	/	/	6%
Cc1cccnc1NC(=O)CN1C(=O)NC(C)(c2ccc3ccccc3c2)C1=O (centres undefined)	-19%	-4	-8	?	-21%	1%
COC(=O)c1ccc(Cn2nc(-c3ccc(C)c(C)c3)ccc2=O)cc1	?	8	-3	?	?	-5%
Cc1cc2nc(-c3ccc(SCC(=O)N4CCOCC4)nc3)[nH]c2cc1C	?	?	?	?	26µM*	2%
Nc1ccc(/C=C/c2ccc3ncccc3c2)cc1	?	?	-14	?	?	/
CC(C)OCc1cc(CN2CCN(c3ccccc3)CC2)c(O)c2ncccc12	3.3µM*	/	/	/	4.6µM*	13%
O=C(Cn1c(COc2ccccc2)nc2ccccc21)Nc1cc(Cl)cc(Cl)c1	?	7	?	3%	18µM*	-3%
CC1Cc2nc(SCC(=O)NCC3CCCO3)n(-c3ccccc3)c(=O)c2S1 (centres undefined)	4%	4	/	/	-12%	/
Cc1cccc(N(CC(N)=O)C2SC(=O)N(Cc3cccc(C(=O)O)c3)C2=O)c1 (centres undefined)	-5%	/	/	/	-1%	/
Cc1ccccc1-c1nn2c(=O)cc(CN3CCN(C(=O)c4ccccc4Br)CC3)nc2s1	?	/	/	/	-18%	5%
COc1cc(OC)cc(C(=O)NCC2CCCN(C(=O)c3oc(C)cc3C)C2)c1 (centres undefined)	?	13	-6	23%	?	2%
CCc1ccc(-n2nc3ccc(NC(=O)c4cc5ccccc5o4)cc3n2)cc1	4.6µM*	/	/	/	?	/
Cc1ccc(CCNC(=O)CCCn2c(=O)c3cccn3c3ccc(F)cc32)cc1	16µM*	/	/	/	?	-5%
